{"source": "PubChem BioAssay (Tox21)", "note": "Records with an inconclusive call do not appear. Values without a mark were called inactive. The source made the active and inactive calls. The call rests on the fitted dose curve; in most records, active means well fitted curve in the direction sought with a large enough effect in the repeat runs; inconclusive means weak or mixed curves; inactive means no such curve, though single readings can be large; an effect the other way counts as inactive or inconclusive. On the % scale 0 is the no-effect control and ±100 the full control effect; potency means the concentration at half of the fitted maximal effect.", "data": [{"experiment": "A CellTox Green Cytotoxicity Assay to monitor cytotoxicity in HEK293 cells - 16 hour (AID 1224888); further: nearly all actives have a fitted effect of over 35% in size", "conditions": "CellTox Green fluorescence; series mostly up to 76.8 µM; activity change: at the top concentration", "how_it_was_run": "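Tox21 screen in HEK293: membrane-impermeant cyanine dye fluoresces on binding dead-cell DNA; compound pinned 5 h post-seeding, plates held at 37 C, signal read repeatedly through 40 h.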", "values": [{"smiles": "CC(C)[C@H](C(=O)OC(C#N)c1cccc(Oc2ccccc2)c1)c1ccc(OC(F)F)cc1", "note": "(some centres not stated)", "activity change": "-10.6%"}, {"smiles": "O=[N+]([O-])c1cc(Cl)ccc1Cl", "activity change": "7.78%"}, {"smiles": "SCc1ccco1", "activity change": "12.5%"}, {"smiles": "C[C@@H]1O[C@@H](O[C@H]2C[C@@H](O)[C@]3(CO)[C@H]4[C@H](O)C[C@]5(C)[C@@H](C6=CC(=O)OC6)CC[C@]5(O)[C@@H]4CC[C@]3(O)C2)[C@H](O)[C@H](O)[C@H]1O", "Potency": "inactive"}, {"smiles": "c1ccc2c(c1)OCC(C1=NCCN1)O2", "note": "(configuration not stated)", "activity change": "1.53% [at 35.3 µM, hits give high values]"}, {"smiles": "CC(C)CCCCCOC(=O)c1ccccc1C(=O)OCCCCCC(C)C", "activity change": "-3.27%"}, {"smiles": "CN(C)[C@@H]1C(=O)C(C(N)=O)=C(O)[C@@]2(O)C(=O)C3=C(O)c4c(O)ccc(Cl)c4[C@@](C)(O)[C@H]3C[C@@H]12", "activity change": "0.594%"}, {"smiles": "c1ccc(OCC2CO2)cc1", "note": "(configuration not stated)", "activity change": "-13.8%"}, {"smiles": "Clc1ccc(CSC(Cn2ccnc2)c2ccc(Cl)cc2Cl)cc1", "note": "(configuration not stated)", "activity change": "4.23% [at 35.3 µM, hits give high values]"}, {"smiles": "O=C(O)C1C2CCC(O2)C1C(=O)O", "note": "(configuration not stated)", "Potency": "inactive"}, {"smiles": "CC(C)(COCC1CO1)COCC1CO1", "note": "(configuration not stated)", "activity change": "7.08%"}, {"smiles": "COC12CC[C@@]3(C[C@@H]1C(C)(O)C(C)(C)C)[C@H]1Cc4ccc(O)c5c4[C@@]3(CCN1CC1CC1)[C@H]2O5", "note": "(some centres not stated)", "Potency": "21.7 µM (active)"}, {"smiles": "CCCCCCCCCCCCCCCC[n+]1ccccc1", "Potency": "49 µM (active) [middle of 4 runs]"}, {"smiles": "O=C1NCN(c2ccccc2)C12CCN(CC1COc3ccccc3O1)CC2", "note": "(configuration not stated)", "activity change": "-20.9% [at 35.3 µM, hits give high values]"}, {"smiles": "Nc1ccccc1C(=O)OC/C=C/c1ccccc1", "activity change": "0.768%"}, {"smiles": "S=C(SSC(=S)N1CCCCC1)N1CCCCC1", "activity change": "20.7% [at 35.3 µM, hits give high values]"}, {"smiles": "CCCN(CCC)c1c([N+](=O)[O-])cc(S(N)(=O)=O)cc1[N+](=O)[O-]", "Potency": "52.2 µM (active)"}, {"smiles": "O=c1oc2ccccc2c(O)c1Cc1c(O)c2ccccc2oc1=O", "activity change": "-1.06% [at 35.3 µM, hits give high values]"}, {"smiles": "C=CC(=O)OCCCCOC(=O)C=C", "activity change": "11.1%"}, {"smiles": "Cn1cc(C2=C(c3cn(C4CCN(Cc5ccccn5)CC4)c4ccccc34)C(=O)NC2=O)c2ccccc21", "activity change": "1.28% [at 35.3 µM, hits give high values]"}, {"smiles": "CCc1ccccc1C", "activity change": "15.4%"}, {"smiles": "CC(=O)[O-].CC(=O)[O-].O.O.[Cd+2]", "activity change": "13.9%"}, {"smiles": "O=[N+]([O-])c1ccc(Oc2ccc(C(F)(F)F)cc2[N+](=O)[O-])cc1", "activity change": "-0.439%"}, {"smiles": "C=CC(=O)OCC(COC(=O)C=C)(COC(=O)C=C)COC(=O)C=C", "activity change": "5.45%"}, {"smiles": "COc1cc(C=O)cc2c1[C@H](COC(N)=O)[C@]1(OC(C)=O)ON2C[C@H]2[C@@H]1N2C(C)=O", "activity change": "2.64%"}, {"smiles": "CC(C)Oc1cccc(NC(=O)c2ccccc2C(F)(F)F)c1", "Potency": "49 µM (active)"}, {"smiles": "C[C@]12Cc3nonc3C[C@@H]1CC[C@@H]1[C@@H]2CC[C@@]2(C)[C@H]1CC[C@]2(C)O", "activity change": "11.9% [at 35.3 µM, hits give high values]"}]}, {"experiment": "qHTS RealTime-Glo MT Cell Viability Assay in HepG2 cells - 0 hour (AID 1224889); further: nearly all actives have a fitted effect of over 50% in size", "conditions": "RealTime-Glo luminescence; series mostly up to 76.8 µM; activity change, negative = cytotoxicity: at the top concentration", "how_it_was_run": "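HepG2 cells were seeded at 600 cells/well together with NanoLuc luciferase and a cell-permeant prosubstrate, preincubated 5 h at 37 C/5% CO2, then pin-dosed with compounds in DMSO. Nonlytic luminescence from viable cells was read at each time point.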", "values": [{"smiles": "CC(C)[C@H](C(=O)OC(C#N)c1cccc(Oc2ccccc2)c1)c1ccc(OC(F)F)cc1", "note": "(some centres not stated)", "activity change, negative = cytotoxicity": "0.941%"}, {"smiles": "O=[N+]([O-])c1cc(Cl)ccc1Cl", "activity change, negative = cytotoxicity": "-19%"}, {"smiles": "SCc1ccco1", "activity change, negative = cytotoxicity": "8.27%"}, {"smiles": "c1ccc2c(c1)OCC(C1=NCCN1)O2", "note": "(configuration not stated)", "activity change, negative = cytotoxicity": "0.812% [at 35.3 µM]"}, {"smiles": "CC(C)CCCCCOC(=O)c1ccccc1C(=O)OCCCCCC(C)C", "activity change, negative = cytotoxicity": "-2.46%"}, {"smiles": "Cc1c(Cl)c(=O)oc2cc(OP(=O)(OCCCl)OCCCl)ccc12", "activity change, negative = cytotoxicity": "-26.8% [at 35.3 µM]"}, {"smiles": "CN(C)[C@@H]1C(=O)C(C(N)=O)=C(O)[C@@]2(O)C(=O)C3=C(O)c4c(O)ccc(Cl)c4[C@@](C)(O)[C@H]3C[C@@H]12", "activity change, negative = cytotoxicity": "-6.66%"}, {"smiles": "c1ccc(OCC2CO2)cc1", "note": "(configuration not stated)", "activity change, negative = cytotoxicity": "-1.18%"}, {"smiles": "Clc1ccc(CSC(Cn2ccnc2)c2ccc(Cl)cc2Cl)cc1", "note": "(configuration not stated)", "activity change, negative = cytotoxicity": "-18.3% [at 35.3 µM]"}, {"smiles": "Nc1ccc(Sc2ccc(N)cc2)cc1", "activity change, negative = cytotoxicity": "-31.3%"}, {"smiles": "O=C(O)C1C2CCC(O2)C1C(=O)O", "note": "(configuration not stated)", "Potency": "inactive"}, {"smiles": "CC(C)(COCC1CO1)COCC1CO1", "note": "(configuration not stated)", "activity change, negative = cytotoxicity": "-19.3%"}, {"smiles": "COC12CC[C@@]3(C[C@@H]1C(C)(O)C(C)(C)C)[C@H]1Cc4ccc(O)c5c4[C@@]3(CCN1CC1CC1)[C@H]2O5", "note": "(some centres not stated)", "activity change, negative = cytotoxicity": "-2.56%"}, {"smiles": "CCCCCCCCCCCCCCCC[n+]1ccccc1", "Potency": "inactive"}, {"smiles": "O=C1NCN(c2ccccc2)C12CCN(CC1COc3ccccc3O1)CC2", "note": "(configuration not stated)", "activity change, negative = cytotoxicity": "-17.1% [at 35.3 µM]"}, {"smiles": "Nc1ccccc1C(=O)OC/C=C/c1ccccc1", "activity change, negative = cytotoxicity": "-2.73%"}, {"smiles": "O=C(O)c1cc[c]([Hg][Cl])cc1", "activity change, negative = cytotoxicity": "-9.41%"}, {"smiles": "S=C(SSC(=S)N1CCCCC1)N1CCCCC1", "activity change, negative = cytotoxicity": "-1.92% [at 35.3 µM]"}, {"smiles": "CCN", "activity change, negative = cytotoxicity": "2.55%"}, {"smiles": "CC(C)(C)C(O)/C(=C\\c1ccc(Cl)cc1Cl)n1cncn1", "note": "(configuration not stated)", "activity change, negative = cytotoxicity": "-18.2%"}, {"smiles": "CCCN(CCC)c1c([N+](=O)[O-])cc(S(N)(=O)=O)cc1[N+](=O)[O-]", "activity change, negative = cytotoxicity": "-0.936%"}, {"smiles": "C[C@@H]1CC[C@@]2(OC1)O[C@H]1[C@@H](O)[C@H]3[C@@H]4CC[C@H]5C[C@@H](O[C@@H]6O[C@H](CO)[C@H](O[C@@H]7O[C@H](CO)[C@@H](O)[C@H](O[C@@H]8OC[C@@H](O)[C@H](O)[C@H]8O)[C@H]7O[C@@H]7O[C@H](CO)[C@@H](O)[C@H](O[C@@H]8O[C@H](CO)[C@@H](O)[C@H](O)[C@H]8O)[C@H]7O)[C@H](O)[C@H]6O)[C@H](O)C[C@]5(C)[C@H]4CC[C@]3(C)[C@H]1[C@@H]2C", "Potency": "23.2 µM (active)"}, {"smiles": "CC(C)OC(=O)C(O)(c1ccc(Cl)cc1)c1ccc(Cl)cc1", "activity change, negative = cytotoxicity": "-2.22%"}, {"smiles": "C=CC(=O)OCCCCOC(=O)C=C", "activity change, negative = cytotoxicity": "-4.62%"}, {"smiles": "COP(N)(=S)OC", "activity change, negative = cytotoxicity": "3.74%"}, {"smiles": "COc1cccc2c1C(=O)c1c(O)c3c(c(O)c1C2=O)C[C@@](O)(C(=O)CO)CC3OC1CC(N2CCOC(OC)C2)C(O)C(C)O1", "note": "(some centres not stated)", "activity change, negative = cytotoxicity": "2% [at 35.3 µM]"}, {"smiles": "Cn1cc(C2=C(c3cn(C4CCN(Cc5ccccn5)CC4)c4ccccc34)C(=O)NC2=O)c2ccccc21", "activity change, negative = cytotoxicity": "-4.19% [at 35.3 µM]"}, {"smiles": "CCc1ccccc1C", "activity change, negative = cytotoxicity": "7%"}, {"smiles": "CC(=O)[O-].CC(=O)[O-].O.O.[Cd+2]", "activity change, negative = cytotoxicity": "-0.265%"}, {"smiles": "O=[N+]([O-])c1ccc(Oc2ccc(C(F)(F)F)cc2[N+](=O)[O-])cc1", "activity change, negative = cytotoxicity": "-4.68%"}, {"smiles": "C=CC(=O)OCC(COC(=O)C=C)(COC(=O)C=C)COC(=O)C=C", "activity change, negative = cytotoxicity": "-2.36%"}, {"smiles": "COc1cc(C=O)cc2c1[C@H](COC(N)=O)[C@]1(OC(C)=O)ON2C[C@H]2[C@@H]1N2C(C)=O", "activity change, negative = cytotoxicity": "-5.24%"}, {"smiles": "CC(C)Oc1cccc(NC(=O)c2ccccc2C(F)(F)F)c1", "activity change, negative = cytotoxicity": "-21%"}, {"smiles": "C[C@]12Cc3nonc3C[C@@H]1CC[C@@H]1[C@@H]2CC[C@@]2(C)[C@H]1CC[C@]2(C)O", "activity change, negative = cytotoxicity": "9.35% [at 35.3 µM]"}, {"smiles": "CCOCn1c(-c2ccc(Cl)cc2)c(C#N)c(Br)c1C(F)(F)F", "activity change, negative = cytotoxicity": "-9.56%"}]}]}
